From ChEMBL document CHEMBL1961873, “Compounds: GSK PKIS; Assays: Nanosyn kinase panel” (2012)

Assays:
[1] = biological target: T1, Inhibitor of nuclear factor kappa-B kinase subunit epsilon (Homo sapiens) (UniProt Q14164); details: at 1 µM;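 further: reported values are averaged percent inhibition figures against human IKKε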
T1 sequence (whole entry): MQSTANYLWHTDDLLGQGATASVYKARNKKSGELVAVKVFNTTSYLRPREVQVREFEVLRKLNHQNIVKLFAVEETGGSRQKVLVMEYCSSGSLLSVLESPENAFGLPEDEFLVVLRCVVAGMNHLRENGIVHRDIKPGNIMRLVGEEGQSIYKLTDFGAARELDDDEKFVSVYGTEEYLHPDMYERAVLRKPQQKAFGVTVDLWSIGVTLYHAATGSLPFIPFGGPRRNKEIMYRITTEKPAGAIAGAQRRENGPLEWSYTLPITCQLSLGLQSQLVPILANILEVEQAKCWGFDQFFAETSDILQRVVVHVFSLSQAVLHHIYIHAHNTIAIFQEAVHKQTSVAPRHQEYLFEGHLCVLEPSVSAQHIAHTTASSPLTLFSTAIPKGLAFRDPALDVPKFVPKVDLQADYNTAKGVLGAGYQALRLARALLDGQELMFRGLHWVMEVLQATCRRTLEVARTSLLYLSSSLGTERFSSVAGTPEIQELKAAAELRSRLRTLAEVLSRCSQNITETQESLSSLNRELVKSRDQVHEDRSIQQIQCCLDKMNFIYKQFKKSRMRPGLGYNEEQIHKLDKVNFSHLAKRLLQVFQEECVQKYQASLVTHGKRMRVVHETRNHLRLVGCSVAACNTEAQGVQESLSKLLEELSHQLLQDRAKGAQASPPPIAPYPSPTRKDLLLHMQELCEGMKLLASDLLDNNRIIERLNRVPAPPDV

[2] = biological target: T2, Serine/threonine-protein kinase Nek1 (Homo sapiens) (UniProt Q96PY6); details: at 0.1 µM
T2 sequence (whole entry): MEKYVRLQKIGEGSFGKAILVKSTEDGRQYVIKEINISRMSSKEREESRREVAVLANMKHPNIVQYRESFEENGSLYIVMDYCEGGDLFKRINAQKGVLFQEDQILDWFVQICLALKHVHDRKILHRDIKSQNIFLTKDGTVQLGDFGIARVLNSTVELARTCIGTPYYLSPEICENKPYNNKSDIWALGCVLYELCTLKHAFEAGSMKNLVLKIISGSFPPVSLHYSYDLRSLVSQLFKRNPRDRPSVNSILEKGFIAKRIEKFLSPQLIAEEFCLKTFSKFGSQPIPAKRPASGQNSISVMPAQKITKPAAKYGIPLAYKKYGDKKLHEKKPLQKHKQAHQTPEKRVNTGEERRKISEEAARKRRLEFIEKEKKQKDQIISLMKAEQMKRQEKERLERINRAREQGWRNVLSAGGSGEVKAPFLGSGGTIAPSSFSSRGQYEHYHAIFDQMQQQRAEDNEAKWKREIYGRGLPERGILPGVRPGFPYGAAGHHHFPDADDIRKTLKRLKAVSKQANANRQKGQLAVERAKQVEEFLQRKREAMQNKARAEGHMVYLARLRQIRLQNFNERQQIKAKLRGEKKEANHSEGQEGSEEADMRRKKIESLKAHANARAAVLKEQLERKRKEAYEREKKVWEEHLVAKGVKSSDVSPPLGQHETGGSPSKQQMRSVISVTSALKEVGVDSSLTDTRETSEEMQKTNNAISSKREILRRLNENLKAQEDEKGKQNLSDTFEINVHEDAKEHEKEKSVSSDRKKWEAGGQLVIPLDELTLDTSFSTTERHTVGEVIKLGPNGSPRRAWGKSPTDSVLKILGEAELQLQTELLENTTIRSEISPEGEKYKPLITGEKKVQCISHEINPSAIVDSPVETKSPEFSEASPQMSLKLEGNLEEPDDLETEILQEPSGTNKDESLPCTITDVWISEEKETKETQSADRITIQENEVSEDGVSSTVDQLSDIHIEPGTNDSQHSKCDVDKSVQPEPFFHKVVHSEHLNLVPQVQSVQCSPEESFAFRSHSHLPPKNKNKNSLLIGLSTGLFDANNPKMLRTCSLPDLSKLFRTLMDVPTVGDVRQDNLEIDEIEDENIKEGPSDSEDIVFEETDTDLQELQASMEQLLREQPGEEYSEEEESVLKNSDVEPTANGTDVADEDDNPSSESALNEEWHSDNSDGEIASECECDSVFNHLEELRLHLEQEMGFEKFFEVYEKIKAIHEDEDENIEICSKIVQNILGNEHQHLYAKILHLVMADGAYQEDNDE

[3] = biological target: T2, Serine/threonine-protein kinase Nek1 (Homo sapiens); details: at 1 µM
[4] = biological target: T3, Serine/threonine-protein kinase Nek2 (Homo sapiens) (UniProt P51955); details: at 0.1 µM
T3 sequence (whole entry): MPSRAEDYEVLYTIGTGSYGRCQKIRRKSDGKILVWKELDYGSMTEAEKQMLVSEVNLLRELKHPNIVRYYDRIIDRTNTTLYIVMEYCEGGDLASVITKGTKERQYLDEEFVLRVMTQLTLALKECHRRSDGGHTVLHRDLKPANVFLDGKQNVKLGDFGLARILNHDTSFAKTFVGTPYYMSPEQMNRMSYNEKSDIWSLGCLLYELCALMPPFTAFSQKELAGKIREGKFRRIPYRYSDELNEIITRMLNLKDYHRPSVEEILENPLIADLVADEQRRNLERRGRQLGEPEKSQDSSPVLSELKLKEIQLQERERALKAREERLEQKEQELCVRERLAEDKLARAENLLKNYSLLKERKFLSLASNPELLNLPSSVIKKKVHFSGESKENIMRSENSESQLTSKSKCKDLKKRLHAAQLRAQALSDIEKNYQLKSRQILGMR

[5] = biological target: T3, Serine/threonine-protein kinase Nek2 (Homo sapiens); details: at 1 µM
[6] = biological target: Serine/threonine-protein kinase Nek6 (Homo sapiens) (UniProt Q9HC98); details: at 0.1 µM
[7] = biological target: Serine/threonine-protein kinase Nek6 (Homo sapiens) (UniProt Q9HC98); details: at 1 µM
[8] = biological target: Serine/threonine-protein kinase Nek7 (Homo sapiens) (UniProt Q8TDX7); details: at 0.1 µM
[9] = biological target: Serine/threonine-protein kinase Nek7 (Homo sapiens) (UniProt Q8TDX7); details: at 1 µM
[10] = biological target: T4, Serine/threonine-protein kinase Nek9 (Homo sapiens) (UniProt Q8TD19); details: at 0.1 µM
T4 sequence (whole entry): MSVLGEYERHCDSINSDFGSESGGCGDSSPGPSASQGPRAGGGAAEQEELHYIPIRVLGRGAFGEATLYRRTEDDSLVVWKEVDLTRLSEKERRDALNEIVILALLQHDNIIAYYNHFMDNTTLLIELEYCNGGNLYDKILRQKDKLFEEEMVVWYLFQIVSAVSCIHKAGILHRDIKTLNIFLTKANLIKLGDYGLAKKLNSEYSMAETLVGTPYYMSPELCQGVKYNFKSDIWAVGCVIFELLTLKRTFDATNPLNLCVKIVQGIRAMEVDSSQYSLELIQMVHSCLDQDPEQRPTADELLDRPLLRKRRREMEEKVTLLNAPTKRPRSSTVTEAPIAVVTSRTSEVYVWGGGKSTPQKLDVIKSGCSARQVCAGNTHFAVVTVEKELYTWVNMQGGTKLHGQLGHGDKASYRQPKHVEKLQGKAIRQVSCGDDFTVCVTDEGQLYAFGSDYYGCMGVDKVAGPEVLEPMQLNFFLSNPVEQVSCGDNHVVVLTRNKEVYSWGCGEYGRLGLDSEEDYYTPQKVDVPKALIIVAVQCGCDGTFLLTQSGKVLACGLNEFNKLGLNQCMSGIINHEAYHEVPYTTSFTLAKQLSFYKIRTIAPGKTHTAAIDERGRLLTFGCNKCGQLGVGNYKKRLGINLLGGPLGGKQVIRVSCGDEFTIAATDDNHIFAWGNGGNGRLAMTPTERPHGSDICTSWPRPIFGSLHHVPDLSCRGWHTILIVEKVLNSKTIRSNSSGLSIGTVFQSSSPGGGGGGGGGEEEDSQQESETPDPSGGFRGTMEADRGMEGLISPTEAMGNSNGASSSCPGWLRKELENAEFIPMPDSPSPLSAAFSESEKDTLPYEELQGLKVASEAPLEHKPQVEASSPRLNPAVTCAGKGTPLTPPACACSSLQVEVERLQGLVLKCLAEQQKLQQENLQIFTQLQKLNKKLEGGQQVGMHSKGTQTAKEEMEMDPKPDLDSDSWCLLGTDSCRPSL

[11] = biological target: T4, Serine/threonine-protein kinase Nek9 (Homo sapiens); details: at 1 µM
[12] = biological target: Serine/threonine-protein kinase PLK1 (Homo sapiens) (UniProt P53350); details: at 0.1 µM
[13] = biological target: Serine/threonine-protein kinase PLK1 (Homo sapiens) (UniProt P53350); details: at 1 µM
[14] = biological target: T5, Dual specificity protein kinase TTK (Homo sapiens) (UniProt P33981); details: at 0.1 µM
T5 sequence (whole entry): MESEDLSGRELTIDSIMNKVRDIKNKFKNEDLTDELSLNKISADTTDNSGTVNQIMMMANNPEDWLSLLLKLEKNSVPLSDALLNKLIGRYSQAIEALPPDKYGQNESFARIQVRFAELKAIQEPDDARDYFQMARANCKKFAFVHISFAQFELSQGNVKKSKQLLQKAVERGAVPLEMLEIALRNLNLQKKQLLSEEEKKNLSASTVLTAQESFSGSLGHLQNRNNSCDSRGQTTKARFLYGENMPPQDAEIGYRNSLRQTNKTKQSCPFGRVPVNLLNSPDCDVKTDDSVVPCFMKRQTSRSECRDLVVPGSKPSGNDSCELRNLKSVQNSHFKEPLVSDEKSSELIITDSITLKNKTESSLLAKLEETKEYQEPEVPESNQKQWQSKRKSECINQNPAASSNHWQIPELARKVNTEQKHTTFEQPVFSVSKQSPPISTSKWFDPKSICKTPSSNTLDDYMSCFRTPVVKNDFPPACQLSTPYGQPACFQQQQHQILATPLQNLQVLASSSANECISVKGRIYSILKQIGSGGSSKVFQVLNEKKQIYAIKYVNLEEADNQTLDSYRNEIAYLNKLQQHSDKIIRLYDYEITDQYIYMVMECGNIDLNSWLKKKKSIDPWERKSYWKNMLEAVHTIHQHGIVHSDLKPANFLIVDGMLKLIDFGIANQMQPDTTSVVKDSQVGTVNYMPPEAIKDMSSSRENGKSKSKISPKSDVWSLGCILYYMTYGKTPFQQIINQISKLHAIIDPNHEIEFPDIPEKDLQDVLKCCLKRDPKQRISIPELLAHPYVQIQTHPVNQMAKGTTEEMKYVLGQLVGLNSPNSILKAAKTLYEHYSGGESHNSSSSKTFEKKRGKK

[15] = test system: T6, Receptor-type tyrosine-protein kinase FLT3 (Homo sapiens), P36888 [D835Y]; details: at 1 µM
T6 sequence (whole entry): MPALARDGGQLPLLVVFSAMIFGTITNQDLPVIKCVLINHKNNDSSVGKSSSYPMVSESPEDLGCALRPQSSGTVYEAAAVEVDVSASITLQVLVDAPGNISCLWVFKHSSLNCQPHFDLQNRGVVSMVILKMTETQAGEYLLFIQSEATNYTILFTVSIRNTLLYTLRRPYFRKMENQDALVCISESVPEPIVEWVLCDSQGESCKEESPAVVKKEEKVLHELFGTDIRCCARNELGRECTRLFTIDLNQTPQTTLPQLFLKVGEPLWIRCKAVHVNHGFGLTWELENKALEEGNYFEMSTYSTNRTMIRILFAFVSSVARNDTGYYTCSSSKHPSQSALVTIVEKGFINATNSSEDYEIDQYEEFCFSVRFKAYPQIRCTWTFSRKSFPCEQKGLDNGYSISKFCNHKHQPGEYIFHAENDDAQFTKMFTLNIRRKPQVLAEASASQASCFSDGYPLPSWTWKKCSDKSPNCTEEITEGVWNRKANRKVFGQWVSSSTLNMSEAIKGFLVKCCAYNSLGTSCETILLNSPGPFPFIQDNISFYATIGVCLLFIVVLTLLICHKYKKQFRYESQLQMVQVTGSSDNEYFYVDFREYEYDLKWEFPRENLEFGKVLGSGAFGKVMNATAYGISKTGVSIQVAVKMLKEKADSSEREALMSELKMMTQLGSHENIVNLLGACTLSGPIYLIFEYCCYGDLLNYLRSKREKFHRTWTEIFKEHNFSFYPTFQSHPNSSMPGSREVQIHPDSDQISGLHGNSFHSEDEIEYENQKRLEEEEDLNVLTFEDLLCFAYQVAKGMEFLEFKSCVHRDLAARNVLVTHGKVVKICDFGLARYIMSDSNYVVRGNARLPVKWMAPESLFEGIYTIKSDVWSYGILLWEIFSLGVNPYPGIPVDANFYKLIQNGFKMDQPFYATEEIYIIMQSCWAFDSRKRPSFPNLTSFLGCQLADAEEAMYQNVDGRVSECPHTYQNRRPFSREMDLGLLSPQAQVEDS

[16] = biological target: Vascular endothelial growth factor receptor 3 (Homo sapiens) (UniProt P35916); details: at 0.1 µM
[17] = biological target: Vascular endothelial growth factor receptor 3 (Homo sapiens) (UniProt P35916); details: at 1 µM
[18] = biological target: Macrophage colony-stimulating factor 1 receptor (Homo sapiens) (UniProt P07333); details: at 0.1 µM
[19] = biological target: Macrophage colony-stimulating factor 1 receptor (Homo sapiens) (UniProt P07333); details: at 1 µM
[20] = biological target: Tyrosine-protein kinase Fyn (Homo sapiens) (UniProt P06241); details: at 0.1 µM
Chain of Tyrosine-protein kinase Fyn (Homo sapiens) (P06241 2-537 limits assumed): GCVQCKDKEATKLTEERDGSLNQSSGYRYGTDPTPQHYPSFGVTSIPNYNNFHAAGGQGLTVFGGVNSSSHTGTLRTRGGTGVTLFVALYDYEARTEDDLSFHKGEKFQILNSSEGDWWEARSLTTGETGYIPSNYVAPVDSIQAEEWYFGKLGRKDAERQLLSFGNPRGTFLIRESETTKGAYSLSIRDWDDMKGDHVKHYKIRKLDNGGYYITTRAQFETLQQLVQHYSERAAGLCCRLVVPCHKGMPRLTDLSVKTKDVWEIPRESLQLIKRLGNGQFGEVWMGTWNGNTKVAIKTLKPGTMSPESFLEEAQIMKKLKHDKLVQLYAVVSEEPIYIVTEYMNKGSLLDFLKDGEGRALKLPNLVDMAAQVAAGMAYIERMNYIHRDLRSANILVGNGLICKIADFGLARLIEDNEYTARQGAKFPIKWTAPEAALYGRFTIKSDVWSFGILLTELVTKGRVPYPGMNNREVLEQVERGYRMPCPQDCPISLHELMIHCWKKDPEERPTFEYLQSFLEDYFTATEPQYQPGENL

Chain of Serine/threonine-protein kinase PLK1 (Homo sapiens) (P53350 whole entry): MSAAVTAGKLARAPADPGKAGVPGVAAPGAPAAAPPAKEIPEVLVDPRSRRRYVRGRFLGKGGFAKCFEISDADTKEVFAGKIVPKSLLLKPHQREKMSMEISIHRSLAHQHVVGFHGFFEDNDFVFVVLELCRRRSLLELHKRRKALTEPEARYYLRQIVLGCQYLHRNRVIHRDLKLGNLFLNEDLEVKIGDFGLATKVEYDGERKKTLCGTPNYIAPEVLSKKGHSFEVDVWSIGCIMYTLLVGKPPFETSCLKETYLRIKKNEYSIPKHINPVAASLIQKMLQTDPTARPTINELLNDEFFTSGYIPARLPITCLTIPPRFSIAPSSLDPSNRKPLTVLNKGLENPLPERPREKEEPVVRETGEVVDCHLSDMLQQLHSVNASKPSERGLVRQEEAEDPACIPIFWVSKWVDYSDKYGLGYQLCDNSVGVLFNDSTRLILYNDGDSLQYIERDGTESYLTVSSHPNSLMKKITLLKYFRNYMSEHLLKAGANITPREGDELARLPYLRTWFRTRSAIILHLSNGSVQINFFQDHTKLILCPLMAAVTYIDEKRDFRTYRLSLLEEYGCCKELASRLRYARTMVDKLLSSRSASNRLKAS
Chain of Macrophage colony-stimulating factor 1 receptor (Homo sapiens) (P07333 whole entry): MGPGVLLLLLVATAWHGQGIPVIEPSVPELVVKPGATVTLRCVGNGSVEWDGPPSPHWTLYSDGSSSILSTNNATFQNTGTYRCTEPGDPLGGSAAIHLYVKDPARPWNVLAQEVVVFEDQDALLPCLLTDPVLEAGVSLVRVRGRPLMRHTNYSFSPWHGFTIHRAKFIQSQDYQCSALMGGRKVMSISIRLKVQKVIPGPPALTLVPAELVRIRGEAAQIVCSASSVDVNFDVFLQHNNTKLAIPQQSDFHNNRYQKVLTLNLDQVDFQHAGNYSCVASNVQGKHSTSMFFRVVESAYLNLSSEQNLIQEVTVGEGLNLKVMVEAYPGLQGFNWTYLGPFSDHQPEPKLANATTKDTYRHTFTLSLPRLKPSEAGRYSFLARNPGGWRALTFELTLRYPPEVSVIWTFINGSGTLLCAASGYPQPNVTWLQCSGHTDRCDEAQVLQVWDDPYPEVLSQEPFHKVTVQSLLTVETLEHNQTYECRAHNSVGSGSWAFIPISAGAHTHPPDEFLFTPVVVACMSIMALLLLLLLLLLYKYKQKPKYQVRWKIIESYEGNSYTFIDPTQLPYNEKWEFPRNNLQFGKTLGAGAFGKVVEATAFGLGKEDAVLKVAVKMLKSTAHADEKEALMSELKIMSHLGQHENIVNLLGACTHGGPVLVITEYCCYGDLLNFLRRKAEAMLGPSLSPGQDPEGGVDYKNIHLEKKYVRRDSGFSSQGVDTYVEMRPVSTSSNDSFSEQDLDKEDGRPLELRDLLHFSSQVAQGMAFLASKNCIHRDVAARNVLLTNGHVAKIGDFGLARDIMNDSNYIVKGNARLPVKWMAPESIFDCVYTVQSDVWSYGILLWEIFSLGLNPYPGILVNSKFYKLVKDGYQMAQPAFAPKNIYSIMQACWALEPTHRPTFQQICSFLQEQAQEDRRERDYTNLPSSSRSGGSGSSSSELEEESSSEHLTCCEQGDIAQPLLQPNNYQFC
Chain of Serine/threonine-protein kinase Nek7 (Homo sapiens) (Q8TDX7 whole entry, looked up): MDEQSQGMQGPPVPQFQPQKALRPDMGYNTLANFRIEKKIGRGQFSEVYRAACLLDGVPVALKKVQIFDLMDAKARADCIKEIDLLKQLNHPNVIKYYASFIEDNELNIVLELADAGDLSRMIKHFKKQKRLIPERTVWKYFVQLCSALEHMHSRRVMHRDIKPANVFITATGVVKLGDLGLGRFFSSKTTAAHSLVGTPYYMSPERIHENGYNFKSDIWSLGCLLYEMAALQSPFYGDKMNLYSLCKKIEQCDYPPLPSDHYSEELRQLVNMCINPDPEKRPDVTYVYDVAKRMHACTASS
Chain of Vascular endothelial growth factor receptor 3 (Homo sapiens) (P35916 whole entry): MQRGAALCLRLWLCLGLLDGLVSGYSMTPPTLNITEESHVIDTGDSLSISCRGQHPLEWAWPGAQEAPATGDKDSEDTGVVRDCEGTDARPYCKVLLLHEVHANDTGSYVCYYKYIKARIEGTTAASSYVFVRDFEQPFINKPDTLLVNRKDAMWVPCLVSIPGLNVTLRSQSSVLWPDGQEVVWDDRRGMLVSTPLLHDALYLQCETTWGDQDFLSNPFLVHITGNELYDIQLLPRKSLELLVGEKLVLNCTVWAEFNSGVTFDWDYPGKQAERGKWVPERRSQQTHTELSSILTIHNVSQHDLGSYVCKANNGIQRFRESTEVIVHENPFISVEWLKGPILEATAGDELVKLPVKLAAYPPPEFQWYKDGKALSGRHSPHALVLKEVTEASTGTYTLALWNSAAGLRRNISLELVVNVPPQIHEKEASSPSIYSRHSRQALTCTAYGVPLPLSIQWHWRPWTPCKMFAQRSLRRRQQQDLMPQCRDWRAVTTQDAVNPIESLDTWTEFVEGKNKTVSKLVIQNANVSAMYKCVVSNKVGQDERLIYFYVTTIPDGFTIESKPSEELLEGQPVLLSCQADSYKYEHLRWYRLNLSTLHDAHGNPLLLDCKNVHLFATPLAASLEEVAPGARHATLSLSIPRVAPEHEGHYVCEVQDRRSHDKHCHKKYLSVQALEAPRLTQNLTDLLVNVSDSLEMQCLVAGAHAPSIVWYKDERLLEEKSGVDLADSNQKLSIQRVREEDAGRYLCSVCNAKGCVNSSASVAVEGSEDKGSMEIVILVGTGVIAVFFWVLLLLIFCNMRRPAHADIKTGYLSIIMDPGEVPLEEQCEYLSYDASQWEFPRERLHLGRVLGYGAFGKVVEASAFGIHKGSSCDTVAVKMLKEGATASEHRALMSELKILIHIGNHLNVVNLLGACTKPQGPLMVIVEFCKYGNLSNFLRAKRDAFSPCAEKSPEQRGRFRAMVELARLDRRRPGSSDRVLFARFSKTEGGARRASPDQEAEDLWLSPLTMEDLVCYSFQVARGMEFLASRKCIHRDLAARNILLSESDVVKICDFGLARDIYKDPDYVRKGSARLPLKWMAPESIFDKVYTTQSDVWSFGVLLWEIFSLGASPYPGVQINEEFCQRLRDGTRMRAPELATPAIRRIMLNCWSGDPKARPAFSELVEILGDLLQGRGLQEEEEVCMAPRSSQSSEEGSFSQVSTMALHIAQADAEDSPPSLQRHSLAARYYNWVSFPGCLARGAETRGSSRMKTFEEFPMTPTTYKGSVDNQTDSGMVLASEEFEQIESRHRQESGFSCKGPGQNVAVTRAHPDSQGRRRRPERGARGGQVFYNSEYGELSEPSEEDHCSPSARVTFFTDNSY
Chain of Serine/threonine-protein kinase Nek6 (Homo sapiens) (Q9HC98 whole entry): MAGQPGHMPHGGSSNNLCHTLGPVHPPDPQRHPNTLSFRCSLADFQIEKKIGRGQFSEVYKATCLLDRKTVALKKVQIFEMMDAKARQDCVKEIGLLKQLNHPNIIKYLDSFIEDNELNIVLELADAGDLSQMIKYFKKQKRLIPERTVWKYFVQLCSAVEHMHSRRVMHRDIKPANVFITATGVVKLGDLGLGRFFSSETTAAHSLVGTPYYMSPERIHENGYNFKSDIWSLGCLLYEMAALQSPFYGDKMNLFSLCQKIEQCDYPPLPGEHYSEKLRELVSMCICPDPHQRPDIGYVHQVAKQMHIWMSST

SMILES	inhibition [1] [%]	inhibition [2] [%]	inhibition [3] [%]	inhibition [4] [%]	inhibition [5] [%]	inhibition [6] [%]	inhibition [7] [%]	inhibition [8] [%]	inhibition [9] [%]	inhibition [10] [%]	inhibition [11] [%]	inhibition [12] [%]	inhibition [13] [%]	inhibition [14] [%]	inhibition [15] [%]	inhibition [16] [%]	inhibition [17] [%]	inhibition [18] [%]	inhibition [19] [%]	inhibition [20] [%]
FC(F)(F)c1ccc(-c2nn3ncccc3c2-c2ccnc(Nc3ccc4c(c3)OCCO4)n2)cc1	-1.52	4.77	2.05	1.11	1.32	-1.63	1.37	-5.04	-5.62	-5.79	-0.89	0.09	-1.77	3.35	-0.25	-2.47	4.74	0.29	10.3	2.65
COc1ccc(-c2nn3ncccc3c2-c2ccnc(Nc3cccc(C(F)(F)F)c3)n2)cc1	4.37	1.37	0.9	4.06	1.46	-1.61	1.08	1.12	2.05	6.48	3.9	1.94	0.44	5.91	-4.73	1.62	10.2	2.47	19.4	1.38
